Results taken from ChEMBL document CHEMBL3988442, “University of Dundee, Small-Polar-MMV Screening Library” (2021).
For some of these results: Measured potencies and affinities stand elsewhere.

Key:
Set-up in all cases: scale not given: direction of the effect not stated beside the values
[1] = target: Protein translocase subunit SecA (Escherichia coli (strain K12)) (UniProt P10408); experiment: Assay to Identify E. coli SecA ATPase Inhibitors; type: functional; conditions: 30 µM
[2] = target: T1, Ubiquitin-activating enzyme e1, putative (Leishmania donovani (strain BPK282A1)) (UniProt E9BSI1); experiment: Leishmania donovani Ubiquitin Activating Enzyme (LdE1); type: functional; conditions: 30 µM
T1 sequence (whole entry): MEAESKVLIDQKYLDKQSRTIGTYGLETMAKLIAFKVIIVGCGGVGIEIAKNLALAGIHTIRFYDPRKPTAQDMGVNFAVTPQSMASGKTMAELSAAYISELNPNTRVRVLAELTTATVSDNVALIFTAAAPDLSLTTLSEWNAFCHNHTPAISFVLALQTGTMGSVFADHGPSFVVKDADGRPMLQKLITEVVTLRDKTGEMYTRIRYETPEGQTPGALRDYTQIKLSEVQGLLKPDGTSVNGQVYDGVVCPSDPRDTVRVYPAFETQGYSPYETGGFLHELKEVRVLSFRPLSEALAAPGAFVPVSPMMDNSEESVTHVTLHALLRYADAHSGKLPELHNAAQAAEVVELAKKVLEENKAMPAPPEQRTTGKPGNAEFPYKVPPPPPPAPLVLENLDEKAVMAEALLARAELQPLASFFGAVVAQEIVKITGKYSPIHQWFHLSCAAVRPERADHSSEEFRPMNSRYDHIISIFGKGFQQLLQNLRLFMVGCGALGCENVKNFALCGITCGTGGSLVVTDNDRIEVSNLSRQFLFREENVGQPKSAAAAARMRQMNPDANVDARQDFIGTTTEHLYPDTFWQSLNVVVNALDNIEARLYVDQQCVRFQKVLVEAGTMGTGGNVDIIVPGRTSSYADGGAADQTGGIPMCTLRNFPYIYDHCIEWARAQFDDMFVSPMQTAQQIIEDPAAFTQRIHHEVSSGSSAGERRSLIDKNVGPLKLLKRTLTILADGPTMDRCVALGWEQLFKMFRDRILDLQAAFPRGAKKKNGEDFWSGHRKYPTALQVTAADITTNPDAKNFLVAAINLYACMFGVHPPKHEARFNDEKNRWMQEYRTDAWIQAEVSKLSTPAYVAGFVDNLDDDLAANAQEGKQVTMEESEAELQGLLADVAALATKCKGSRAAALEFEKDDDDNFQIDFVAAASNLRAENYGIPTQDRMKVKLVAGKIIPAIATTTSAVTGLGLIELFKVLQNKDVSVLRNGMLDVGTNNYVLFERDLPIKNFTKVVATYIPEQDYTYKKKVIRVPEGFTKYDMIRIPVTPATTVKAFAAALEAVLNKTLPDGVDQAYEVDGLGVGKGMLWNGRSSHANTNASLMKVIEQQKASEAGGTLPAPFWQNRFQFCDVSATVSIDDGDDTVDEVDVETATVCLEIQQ

[3] = target: AMP-activated protein kinase, AMPK (Homo sapiens) (UniProt P54646+O43741+P54619+Q9UGJ0+Q9Y478+Q13131+Q9UGI9); experiment: AMP-dependent Kinase enzyme assay. An in vitro enzyme assay that detects ADP turnover that is directly proportional to AMPK activity. This uses naive AMPK that is activated during the assay with MK-8722; type: functional; conditions: 30 µM
[4] = target: Sialic acid-binding Ig-like lectin 9 (Homo sapiens) (UniProt Q9Y336); experiment: Hs-Siglec9 ALPHAscreen SOP 20170721; conditions: 10 µM
Sialic acid-binding Ig-like lectin 9 (Homo sapiens), sequence (Q9Y336 whole entry): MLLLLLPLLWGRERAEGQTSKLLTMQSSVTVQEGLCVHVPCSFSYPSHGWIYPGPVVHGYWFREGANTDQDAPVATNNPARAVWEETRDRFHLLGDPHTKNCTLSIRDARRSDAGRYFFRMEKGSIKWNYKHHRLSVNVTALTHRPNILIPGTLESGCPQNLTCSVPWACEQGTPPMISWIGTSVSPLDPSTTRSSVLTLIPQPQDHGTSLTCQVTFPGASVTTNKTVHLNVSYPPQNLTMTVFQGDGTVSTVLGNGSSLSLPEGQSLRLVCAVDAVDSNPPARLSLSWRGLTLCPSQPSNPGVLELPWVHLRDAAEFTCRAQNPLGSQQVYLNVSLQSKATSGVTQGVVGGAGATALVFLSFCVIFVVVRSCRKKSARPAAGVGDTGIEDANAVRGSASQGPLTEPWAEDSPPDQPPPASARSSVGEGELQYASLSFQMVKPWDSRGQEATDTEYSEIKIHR

Trypanosoma cruzi = experiment: Trypanosoma cruzi phosphomannomutase and mannose-1-phosphate guanylyltransferase assay; type: functional; conditions: 10 µM
[5] = target: T2, Arginase-2, mitochondrial (Homo sapiens) (UniProt P78540); experiment: in vitro enzyme assay to detect the production of urea directly proportional to the activity of Arginase II; type: functional; conditions: 33.3 µM; note: in the data most compounds retested in dose-response had high values
T2 sequence (whole entry): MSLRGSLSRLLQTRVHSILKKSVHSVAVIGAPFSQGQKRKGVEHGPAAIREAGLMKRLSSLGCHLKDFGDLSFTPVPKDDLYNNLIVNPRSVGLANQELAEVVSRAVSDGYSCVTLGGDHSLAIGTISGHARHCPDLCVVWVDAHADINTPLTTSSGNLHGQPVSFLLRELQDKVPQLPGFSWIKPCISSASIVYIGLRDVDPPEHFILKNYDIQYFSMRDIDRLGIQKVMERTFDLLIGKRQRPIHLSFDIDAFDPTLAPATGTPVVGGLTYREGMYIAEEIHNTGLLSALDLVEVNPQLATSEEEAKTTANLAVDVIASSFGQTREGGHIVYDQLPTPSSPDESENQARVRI

[6] = target: T3, Proteasome subunit beta (Trypanosoma cruzi) (UniProt O96673); experiment: Trypanosoma cruzi proteasome chymotrypsin-like activity (TcProtChymo) assay.; note: in the data most compounds retested in dose-response had high values; type: functional; conditions: 9.37 µM
T3 sequence (whole entry): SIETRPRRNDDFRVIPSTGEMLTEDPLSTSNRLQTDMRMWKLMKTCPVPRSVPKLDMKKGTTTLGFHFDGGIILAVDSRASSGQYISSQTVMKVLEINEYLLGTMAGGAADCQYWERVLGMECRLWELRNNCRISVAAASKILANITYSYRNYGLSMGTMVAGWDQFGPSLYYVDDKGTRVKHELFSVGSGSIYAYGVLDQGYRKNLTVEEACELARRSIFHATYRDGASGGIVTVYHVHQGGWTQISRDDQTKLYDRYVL

Homo sapiens = organism: Homo sapiens; experiment: To identify inhibition of the IFN signalling (Jak-Stat) pathway via expression of an eGFP reporter gene under the control of an IFN-stimulated response element (ISRE) containing MxA promoter.; type: functional; conditions: 30 µM
[7] = target: T4, Tyrosyl-tRNA synthetase, putative (Trypanosoma cruzi (strain CL Brener)) (UniProt Q4DSP6); experiment: Trypanosoma cruzi tyrosyl tRNA synthetase (TcYRS) _High Tyrosine SOP; type: functional; conditions: 30 µM; note: in the data most compounds retested in dose-response had high values
T4 sequence (whole entry): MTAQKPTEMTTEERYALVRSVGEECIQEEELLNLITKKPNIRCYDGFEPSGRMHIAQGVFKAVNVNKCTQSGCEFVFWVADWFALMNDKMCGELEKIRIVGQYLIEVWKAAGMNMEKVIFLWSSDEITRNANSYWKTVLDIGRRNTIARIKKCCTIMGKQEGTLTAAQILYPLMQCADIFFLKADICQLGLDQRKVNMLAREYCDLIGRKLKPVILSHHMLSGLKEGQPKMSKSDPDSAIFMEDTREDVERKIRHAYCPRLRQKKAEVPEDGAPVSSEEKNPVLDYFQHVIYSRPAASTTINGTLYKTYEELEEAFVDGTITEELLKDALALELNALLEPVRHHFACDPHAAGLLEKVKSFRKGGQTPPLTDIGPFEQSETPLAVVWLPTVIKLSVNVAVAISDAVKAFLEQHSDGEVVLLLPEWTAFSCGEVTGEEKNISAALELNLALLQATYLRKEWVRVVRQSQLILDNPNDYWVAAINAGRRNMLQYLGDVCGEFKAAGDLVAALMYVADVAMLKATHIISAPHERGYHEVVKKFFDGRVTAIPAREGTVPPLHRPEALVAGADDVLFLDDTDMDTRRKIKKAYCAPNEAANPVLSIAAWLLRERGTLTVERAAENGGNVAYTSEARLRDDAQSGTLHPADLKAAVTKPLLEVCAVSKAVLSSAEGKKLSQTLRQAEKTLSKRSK

[8] = target: T4, Tyrosyl-tRNA synthetase, putative (Trypanosoma cruzi (strain CL Brener)); experiment: Trypanosoma cruzi tyrosyl tRNA synthetase (TcYRS) SOP; type: functional; conditions: 30 µM
[9] = target: Chromo domain-containing protein 1 (Saccharomyces cerevisiae (strain ATCC 204508 / S288c) (Baker's yeast)) (UniProt P32657); experiment: ScCHD-1 Enzyme Inhibition Assay; type: functional; conditions: 30 µM; note: in the data most compounds retested in dose-response had high values
Chromo domain-containing protein 1 (Saccharomyces cerevisiae (strain ATCC 204508 / S288c) (Baker's yeast)), sequence (P32657 whole entry, the tested form may be a part): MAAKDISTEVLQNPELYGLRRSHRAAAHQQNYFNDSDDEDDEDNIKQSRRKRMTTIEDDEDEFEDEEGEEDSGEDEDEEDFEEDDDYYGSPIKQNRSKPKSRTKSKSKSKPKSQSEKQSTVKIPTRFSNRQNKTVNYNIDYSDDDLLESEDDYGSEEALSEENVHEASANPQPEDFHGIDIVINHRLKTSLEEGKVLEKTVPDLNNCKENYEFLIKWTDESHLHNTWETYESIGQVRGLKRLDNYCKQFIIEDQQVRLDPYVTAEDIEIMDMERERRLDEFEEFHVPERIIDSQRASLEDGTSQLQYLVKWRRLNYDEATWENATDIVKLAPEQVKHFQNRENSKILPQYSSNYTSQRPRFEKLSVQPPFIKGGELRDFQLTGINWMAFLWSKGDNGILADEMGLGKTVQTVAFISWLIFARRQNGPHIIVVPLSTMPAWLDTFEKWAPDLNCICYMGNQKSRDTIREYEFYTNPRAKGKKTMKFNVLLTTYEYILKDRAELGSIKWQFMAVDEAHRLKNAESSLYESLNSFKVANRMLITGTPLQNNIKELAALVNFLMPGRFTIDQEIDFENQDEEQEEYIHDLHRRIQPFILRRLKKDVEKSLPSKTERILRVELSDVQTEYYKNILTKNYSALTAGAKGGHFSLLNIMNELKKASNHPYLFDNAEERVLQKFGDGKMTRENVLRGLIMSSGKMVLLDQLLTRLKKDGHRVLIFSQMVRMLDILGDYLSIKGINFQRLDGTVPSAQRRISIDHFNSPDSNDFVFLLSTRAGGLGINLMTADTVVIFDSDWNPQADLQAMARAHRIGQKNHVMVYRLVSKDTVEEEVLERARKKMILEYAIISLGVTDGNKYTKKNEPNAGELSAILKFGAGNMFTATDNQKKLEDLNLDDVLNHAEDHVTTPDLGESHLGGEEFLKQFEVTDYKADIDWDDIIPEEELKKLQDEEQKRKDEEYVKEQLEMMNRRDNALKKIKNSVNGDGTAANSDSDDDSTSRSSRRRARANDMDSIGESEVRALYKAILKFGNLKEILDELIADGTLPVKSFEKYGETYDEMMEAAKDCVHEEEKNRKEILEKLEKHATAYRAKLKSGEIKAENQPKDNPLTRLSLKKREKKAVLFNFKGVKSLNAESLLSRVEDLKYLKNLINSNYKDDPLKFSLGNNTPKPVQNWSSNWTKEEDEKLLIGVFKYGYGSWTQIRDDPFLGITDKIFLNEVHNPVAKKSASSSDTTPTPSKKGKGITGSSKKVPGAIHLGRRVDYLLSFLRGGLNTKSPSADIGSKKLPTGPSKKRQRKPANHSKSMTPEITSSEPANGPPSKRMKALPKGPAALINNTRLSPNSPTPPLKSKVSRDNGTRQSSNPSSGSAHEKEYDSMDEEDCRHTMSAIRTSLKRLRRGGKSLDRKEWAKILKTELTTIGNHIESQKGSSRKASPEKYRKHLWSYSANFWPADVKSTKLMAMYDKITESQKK

Protein translocase subunit SecA (Escherichia coli (strain K12)), sequence (P10408 whole entry): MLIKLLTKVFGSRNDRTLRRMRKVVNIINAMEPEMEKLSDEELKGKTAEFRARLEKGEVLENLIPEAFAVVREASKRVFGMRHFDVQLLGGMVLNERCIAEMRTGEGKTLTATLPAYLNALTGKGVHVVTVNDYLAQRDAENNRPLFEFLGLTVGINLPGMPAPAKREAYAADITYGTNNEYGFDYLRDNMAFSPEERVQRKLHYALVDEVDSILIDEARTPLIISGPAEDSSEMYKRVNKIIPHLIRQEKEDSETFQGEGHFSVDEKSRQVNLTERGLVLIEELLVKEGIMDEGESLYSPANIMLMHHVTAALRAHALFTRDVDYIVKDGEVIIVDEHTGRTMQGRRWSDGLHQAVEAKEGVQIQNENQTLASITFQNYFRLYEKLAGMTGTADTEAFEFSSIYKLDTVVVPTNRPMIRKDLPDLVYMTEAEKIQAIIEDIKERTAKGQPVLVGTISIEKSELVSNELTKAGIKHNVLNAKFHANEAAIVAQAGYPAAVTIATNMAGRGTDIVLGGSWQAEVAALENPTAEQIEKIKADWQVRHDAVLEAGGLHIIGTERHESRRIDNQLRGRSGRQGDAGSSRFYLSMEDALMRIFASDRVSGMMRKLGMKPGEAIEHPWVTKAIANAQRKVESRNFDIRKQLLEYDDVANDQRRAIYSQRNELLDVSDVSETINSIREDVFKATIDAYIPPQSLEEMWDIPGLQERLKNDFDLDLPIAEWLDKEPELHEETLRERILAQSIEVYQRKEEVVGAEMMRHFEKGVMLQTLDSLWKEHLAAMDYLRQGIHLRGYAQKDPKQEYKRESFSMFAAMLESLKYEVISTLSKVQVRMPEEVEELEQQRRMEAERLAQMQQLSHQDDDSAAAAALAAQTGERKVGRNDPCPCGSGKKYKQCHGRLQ

SMILES | Percent Effect [1] [%] | Percent Effect [2] [%] | Percent Effect [3] [%] | Percent Effect [4] [%] | Percent Effect (Trypanosoma cruzi) [%] | Percent Effect [5] [%] | Percent Effect [6] [%] | Percent Effect (Homo sapiens) [%] | Percent Effect [7] [%] | Percent Effect [8] [%] | Percent Effect [9] [%]
Cc1nc(CCCNC(=O)C2CC(=O)N(C3CC3)C2)sc1C (stereo not given) | 6.83 | 16.4 | -10.9 | 5.44 | 1.59 | -10.8 | 16.9 | 25.5 | 8.33 | 28.4 | 2.71
O=C(NCCNc1ncccn1)C1CCN(c2ncccn2)CC1 | -4.14 | 10.8 | -3.16 | 5.87 | 7.71 | -4.62 | 5.57 | 26.3 | -10.9 | 13.4 | 1.05
CSCC(C)(O)CNC(=O)c1cc(Br)ccc1Cl (stereo not given) | -6.56 | 2.74 | -10.3 | 29.6 | 9.01 | -4.54 | 18.1 | 10.3 | 3.23 | 17.5 | 34.8
Cc1ccccc1NS(=O)(=O)c1cc2c(c(C(=O)O)c1)OCCO2 | -8.46 | 7.89 | 0.578 | -1.17 | -7.19 | -6.47 | 5.67 | 2.34 | 2.46 | 1.24 | 3.8
CCc1cnc2c(c1Nc1ccncc1)c(=O)n(C)c(=O)n2C | 0.799 | 18.2 | 5.71 | -13.1 | 2.27 | 1.94 | 14.6 | 35.5 | 7.41 | 14.1 | -10.9
CC(c1nc(C(C)(C)C)no1)N1CCN(CC(=O)N2CCOCC2)CC1 (stereo not given) | -3.63 | 0 | 1.02 | 12.9 | -1.66 | -1.18 | 10.1 | 0.488 | 2.13 | 2.6 | 1.93
O=C(Nc1cccc(CN2CCOC2=O)c1)N1CCSCC1 | -1.53 | 12.5 | -15.6 | 9.65 | 2.04 | 3.09 | 23.3 | -2.05 | 8.42 | 15.4 | 83.9
Cc1cc(C(=O)N2CC[C@H](OCC3CC3)[C@@H]2Cc2cccnc2)no1 | -2.54 | 0 | 0.886 | -3.88 | 0.772 | -36.4 | 4.79 | -3.71 | -1.04 | -2.5 | -5.62
Cn1cc(C(=O)N[C@@H]2CN(Cc3cccs3)[C@@H]3CCCO[C@@H]32)cn1 | -4.79 | 13.3 | -3.04 | -0.505 | 0.579 | -49.6 | 9.74 | -5.26 | 1.04 | 12.5 | -7.8
O=C(NCc1nnc2n1CCCCC2)N1CCc2sccc2C1 | 0.647 | 16.5 | -6.61 | 2.88 | 1.95 | 2.8 | 13 | 16.8 | 0 | 10.1 | -27
COc1cccc2c1OCC(CNC(=O)CSc1nc(N)n[nH]1)C2 (stereo not given) | -4.78 | 0 | -3.58 | 26.8 | 3.62 | -3.23 | 8.84 | 4.85 | 8.6 | 21 | -3.99
Cc1cc(CN2CCOC(CN(C)C)C2)no1 (stereo not given) | -5.93 | 5.41 | -1.25 | 0.559 | -4.92 | 1.66 | -2.15 | 14.9 | 1.98 | 1.22 | 6.53
O=C(Cn1cccnc1=O)NC(Cc1ccsc1)c1ccccn1 (stereo not given) | -10 | 14.9 | 0.845 | 8.55 | 1.98 | 0.232 | 5.3 | 2.88 | 5.38 | 9.09 | -19.6
CC(OCC(F)(F)F)C(=O)N1CCN(S(C)(=O)=O)CC1 (stereo not given) | -3.82 | 8.22 | 1.32 | -5.16 | -3.92 | 1.36 | 9.05 | 17.4 | 6.45 | 15 | -6.7
Cn1cc(C(=O)NCc2cn3c(n2)CN(Cc2ccccn2)CC3)cn1 | -7.16 | 2.7 | 4.33 | -3.43 | 2.73 | 2.08 | -0.254 | -6.36 | 6.93 | 8.54 | -1.37
CC(C)c1ncc(CN2C[C@@H](CN3CCC(CO)CC3)[C@@H](CO)C2)cn1 | -3.44 | 8 | -6.42 | 4.65 | 3.02 | 1.56 | 19.7 | 10.9 | 3.83 | 11.1 | -4.15
CCOc1nnc(CN2CCOC(CNc3cccnn3)C2)s1 (stereo not given) | -1.03 | 20.8 | -24.7 | -0.385 | 2.43 | -3.92 | 11.8 | 10.6 | 16.5 | 7.32 | -11.3
Cn1cc(CN2CCn3c(CNC(=O)c4cccn4C)cnc3C2)cn1 | 1.54 | 10.7 | -1.53 | 26.8 | -0.193 | -52.1 | 14 | 0.903 | 7.29 | 22.5 | -7.88
CC(COc1ccccc1)NCc1nc(-c2cccnc2)no1 (stereo not given) | -2.6 | 6.94 | -4.69 | 0.164 | 1.85 | 3.09 | 6.14 | 5.92 | 3.16 | 10.3 | -2.08
Cn1ccc(CN2CCC(CCc3ccc(O)cc3)CC2)cc1=O | -1.04 | 6.33 | 43.4 | 0.347 | 3.38 | -1.07 | 1.89 | 10.3 | 0 | -17.7 | -10.1
